# Results published in PubChem BioAssay (NCI).
# This is part of a sample that, as a whole, favours compounds with a hit. Of some 79,000 tested, about 15% had one in any assay. Unmarked numbers belong to inactive results. Calls of active or inactive are those of the source. No stated cut-off is given here; in the data, active means growth inhibition above about 70%; inactive means the rest.
# How the values were obtained:
# [1] = NCI Yeast Anticancer Drug Screen. Data for the rad52 strain (AID 147);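 further: 0% = growth of vehicle-treated control cultures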; details: S. cerevisiae rad52 mutant growth inhibition, active compounds read high
# Method in brief: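 Vehicle-treated cultures served as the reference for growth inhibition of compound-exposed yeast bearing a DNA repair mutation.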
# [2] = NCI Yeast Anticancer Drug Screen. Data for the wt1 strain (AID 149);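 further: 0% = growth of vehicle-treated wt1 cultures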; details: S. cerevisiae wt1 strain (SPY 50644) growth inhibition, active compounds read high
# Method in brief: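 wt1 yeast, compound-treated; % growth inhibition vs vehicle control.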
# [3] = NCI Yeast Anticancer Drug Screen. Data for the rad50EPP+ strain (AID 151);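 further: 0% = growth of vehicle-treated control cultures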; details: S. cerevisiae rad50 mutant strain, active compounds read high
# Method in brief: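 In this screen, rad50EPP+ yeast were exposed to compounds. Growth inhibition was scored against vehicle-treated controls.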
# [4] = NCI Yeast Anticancer Drug Screen. Data for the mgt1 strain (AID 153); details: S. cerevisiae mgt1 mutant growth inhibition, active compounds read high
# Method in brief: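 mgt1 strain exposed; growth vs vehicle control recorded as inhibition.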
# [5] = NCI Yeast Anticancer Drug Screen. Data for the rad50 strain (AID 155);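 further: 0% = growth of vehicle-only cultures of the same strain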; details: S. cerevisiae rad50 strain growth inhibition, active compounds read high
# Method in brief: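 Genetically altered yeast (DNA repair pathway); compound treatment; growth inhibition vs vehicle ctrl.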
# [6] = NCI Yeast Anticancer Drug Screen. Data for the mec2-1 strain (AID 157); details: S. cerevisiae mec2-1 strain, active compounds read high
# Method in brief: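 Vehicle-treated cultures served as reference for growth inhibition of compound-exposed mec2-1 yeast.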
# [7] = NCI Yeast Anticancer Drug Screen. Data for the sgs1 mgt1 strain (AID 161);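 further: 0% = growth of cultures given vehicle only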; details: S. cerevisiae sgs1 mgt1 strain, active compounds read high
# Method in brief: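 Read-out: growth inhibition vs vehicle controls. Cells: mutant yeast strain deficient in DNA damage repair.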
# [8] = NCI Yeast Anticancer Drug Screen. Data for the CLN2oe strain (AID 163);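 further: 0% = growth of vehicle-only control cultures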; details: S. cerevisiae CLN2oe strain, active compounds read high
# Method in brief: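 Inhibition relative to vehicle-treated yeast is reported. Cells: strain with genetic alteration in cell-cycle control, grown with compound.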
# [9] = NCI Yeast Anticancer Drug Screen. Data for the cln2 rad14 strain (AID 165);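 further: 0% = growth equal to vehicle treated cultures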; details: S. cerevisiae cln2 rad14 strain, active compounds read high
# Method in brief: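 Each compound was tested on cln2 rad14 yeast. Inhibition of growth was calculated against vehicle-exposed controls.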
# [10] = NCI Yeast Anticancer Drug Screen. Data for the bub3 strain (AID 167); details: S. cerevisiae bub3 mutant strain, active compounds read high
# Method in brief: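 Yeast carrying a defined mutation is treated with each compound, and growth is compared with that of vehicle-exposed cells to give inhibition.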
# [11] = NCI Yeast Anticancer Drug Screen. Data for the wt2 strain (AID 169);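 further: 0% = growth of vehicle-treated yeast cultures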; details: S. cerevisiae wt2 strain growth inhibition, active compounds read high
# Method in brief: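 Inhibition of yeast growth was determined after compound treatment, normalised to controls receiving only vehicle.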
# [12] = NCI Yeast Anticancer Drug Screen. Data for the mlh1 strain (AID 171);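 further: 0% = growth of vehicle-treated control cultures of the same strain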; details: S. cerevisiae mlh1 strain growth inhibition, active compounds read high
# Method in brief: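 Vehicle-normalised growth inhibition of a repair- or checkpoint-altered yeast strain following compound treatment.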
# [13] = NCI Yeast Anticancer Drug Screen. Data for the sgs1 strain (AID 173);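 further: 0% = growth of vehicle-only control cultures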; details: S. cerevisiae sgs1 mutant, active compounds read high
# Method in brief: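 Screen format: yeast with repair or checkpoint alterations, compound exposure, growth read relative to vehicle.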
# [14] = NCI Yeast Anticancer Drug Screen. Data for the mlh1 rad18 strain (AID 175); details: S. cerevisiae mlh1 rad18 strain growth inhibition, active compounds read high
# Method in brief: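 Vehicle-treated cultures served as the reference for growth inhibition in a yeast strain carrying DNA damage repair alterations exposed to each compound.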
# [15] = NCI Yeast Anticancer Drug Screen. Data for the rad18 strain (AID 177); details: S. cerevisiae rad18 mutant growth inhibition, active compounds read high
# Method in brief: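 Test articles were incubated with altered yeast defective in DNA damage repair. Results are given as inhibition of growth versus vehicle.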
# [16] = at 5.0 µM (retest, dose inferred, filed as 0.5)
# [17] = at 50.0 µM (retest, dose inferred, filed as 5.0)
compound,measurement,setting,value
CCc1ncnc2cc(OCC3CO3)c(OC)cc12 (stereo not drawn),growth inhibition,[1]; at 1.2 µM,7%
same,growth inhibition,[1]; at 3.7 µM,46%
same,growth inhibition,[1]; at 11.0 µM,66%
same,growth inhibition,[1]; at 33.0 µM,82% (active)
same,growth inhibition,[1]; at 100.0 µM,87% (active)
same,growth inhibition,[2]; at 1.2 µM,-9%
same,growth inhibition,[2]; at 3.7 µM,8%
same,growth inhibition,[2]; at 11.0 µM,3%
same,growth inhibition,[2]; at 33.0 µM,6%
same,growth inhibition,[2]; at 100.0 µM,20%
same,growth inhibition,[3]; at 1.2 µM,8%
same,growth inhibition,[3]; at 3.7 µM,31%
same,growth inhibition,[3]; at 11.0 µM,31%
same,growth inhibition,[3]; at 33.0 µM,47%
same,growth inhibition,[3]; at 100.0 µM,74% (active)
same,growth inhibition,[4]; at 1.2 µM,-14%
same,growth inhibition,[4]; at 3.7 µM,-8%
same,growth inhibition,[4]; at 11.0 µM,-3%
same,growth inhibition,[4]; at 33.0 µM,22%
same,growth inhibition,[4]; at 100.0 µM,48%
same,growth inhibition,[5]; at 1.2 µM,23%
same,growth inhibition,[5]; at 3.7 µM,44%
same,growth inhibition,[5]; [16],72% (active)
same,growth inhibition,[5]; at 11.0 µM,72% (active)
same,growth inhibition,[5]; at 33.0 µM,85% (active)
same,growth inhibition,[5]; [17],92% (active)
same,growth inhibition,[5]; at 50.0 µM,84.3% (active)
same,growth inhibition,[5]; at 100.0 µM,91% (active)
same,growth inhibition,[6]; at 1.2 µM,2%
same,growth inhibition,[6]; at 3.7 µM,6%
same,growth inhibition,[6]; [16],26%
same,growth inhibition,[6]; at 11.0 µM,22%
same,growth inhibition,[6]; at 33.0 µM,75% (active)
same,growth inhibition,[6]; [17],92% (active)
same,growth inhibition,[6]; at 50.0 µM,89.4% (active)
same,growth inhibition,[6]; at 100.0 µM,91% (active)
same,growth inhibition,[7]; [16],79% (active)
same,growth inhibition,[7]; [17],93% (active)
same,growth inhibition,[7]; at 50.0 µM,82.7% (active)
same,growth inhibition,[8]; at 1.2 µM,20%
same,growth inhibition,[8]; at 3.7 µM,15%
same,growth inhibition,[8]; at 11.0 µM,27%
same,growth inhibition,[8]; at 33.0 µM,30%
same,growth inhibition,[8]; at 100.0 µM,52%
same,growth inhibition,[9]; [16],17%
same,growth inhibition,[9]; [17],79% (active)
same,growth inhibition,[9]; at 50.0 µM,79.1% (active)
same,growth inhibition,[10]; at 1.2 µM,17%
same,growth inhibition,[10]; at 3.7 µM,-7%
same,growth inhibition,[10]; [16],10%
same,growth inhibition,[10]; at 11.0 µM,2%
same,growth inhibition,[10]; at 33.0 µM,12%
same,growth inhibition,[10]; [17],47%
same,growth inhibition,[10]; at 50.0 µM,17.9%
same,growth inhibition,[10]; at 100.0 µM,43%
same,growth inhibition,[11]; at 1.2 µM,-26%
same,growth inhibition,[11]; at 3.7 µM,-15%
same,growth inhibition,[11]; at 11.0 µM,-14%
same,growth inhibition,[11]; at 33.0 µM,13%
same,growth inhibition,[11]; at 100.0 µM,72% (active)
same,growth inhibition,[12]; at 1.2 µM,-4%
same,growth inhibition,[12]; at 3.7 µM,-6%
same,growth inhibition,[12]; at 11.0 µM,9%
same,growth inhibition,[12]; at 33.0 µM,14%
same,growth inhibition,[12]; at 100.0 µM,61%
same,growth inhibition,[13]; at 1.2 µM,31%
same,growth inhibition,[13]; at 3.7 µM,53%
same,growth inhibition,[13]; at 11.0 µM,70% (active)
same,growth inhibition,[13]; at 33.0 µM,82% (active)
same,growth inhibition,[13]; at 100.0 µM,91% (active)
Cc1nc(-c2ccccc2)c(-c2ccccc2)s1,growth inhibition,[1]; at 1.2 µM,23%
same,growth inhibition,[1]; at 3.7 µM,0%
same,growth inhibition,[1]; at 11.0 µM,17%
same,growth inhibition,[1]; at 33.0 µM,68%
same,growth inhibition,[1]; at 100.0 µM,98% (active)
same,growth inhibition,[2]; at 1.2 µM,-12%
same,growth inhibition,[2]; at 3.7 µM,9%
same,growth inhibition,[2]; at 11.0 µM,9%
same,growth inhibition,[2]; at 33.0 µM,59%
same,growth inhibition,[2]; at 100.0 µM,98% (active)
same,growth inhibition,[3]; at 1.2 µM,-24%
same,growth inhibition,[3]; at 3.7 µM,4%
same,growth inhibition,[3]; at 11.0 µM,29%
same,growth inhibition,[3]; at 33.0 µM,50%
same,growth inhibition,[3]; at 100.0 µM,65%
same,growth inhibition,[4]; at 1.2 µM,24%
same,growth inhibition,[4]; at 3.7 µM,8%
same,growth inhibition,[4]; at 11.0 µM,44%
same,growth inhibition,[4]; at 33.0 µM,95% (active)
same,growth inhibition,[4]; at 100.0 µM,99% (active)
same,growth inhibition,[5]; at 1.2 µM,-29%
same,growth inhibition,[5]; at 3.7 µM,-24%
same,growth inhibition,[5]; [16],98% (active)
same,growth inhibition,[5]; at 11.0 µM,-19%
same,growth inhibition,[5]; at 33.0 µM,77% (active)
same,growth inhibition,[5]; [17],100% (active)
same,growth inhibition,[5]; at 50.0 µM,84.4% (active)
same,growth inhibition,[5]; at 100.0 µM,97% (active)
same,growth inhibition,[6]; at 1.2 µM,3%
same,growth inhibition,[6]; at 3.7 µM,26%
same,growth inhibition,[6]; [16],96% (active)
same,growth inhibition,[6]; at 11.0 µM,24%
same,growth inhibition,[6]; at 33.0 µM,67%
same,growth inhibition,[6]; [17],100% (active)
same,growth inhibition,[6]; at 50.0 µM,84.5% (active)
same,growth inhibition,[6]; at 100.0 µM,97% (active)
same,growth inhibition,[7]; [16],-6%
same,growth inhibition,[7]; [17],100% (active)
same,growth inhibition,[7]; at 50.0 µM,88.4% (active)
same,growth inhibition,[8]; at 1.2 µM,-2%
same,growth inhibition,[8]; at 3.7 µM,-17%
same,growth inhibition,[8]; at 11.0 µM,1%
same,growth inhibition,[8]; at 33.0 µM,39%
same,growth inhibition,[8]; at 100.0 µM,96% (active)
same,growth inhibition,[9]; [16],71% (active)
same,growth inhibition,[9]; [17],101% (active)
same,growth inhibition,[9]; at 50.0 µM,66.1%
same,growth inhibition,[10]; at 1.2 µM,6%
same,growth inhibition,[10]; at 3.7 µM,2%
same,growth inhibition,[10]; [16],8%
same,growth inhibition,[10]; at 11.0 µM,22%
same,growth inhibition,[10]; at 33.0 µM,78% (active)
same,growth inhibition,[10]; [17],101% (active)
same,growth inhibition,[10]; at 50.0 µM,84.5% (active)
same,growth inhibition,[10]; at 100.0 µM,98% (active)
same,growth inhibition,[11]; at 1.2 µM,-38%
same,growth inhibition,[11]; at 3.7 µM,-16%
same,growth inhibition,[11]; at 11.0 µM,-20%
same,growth inhibition,[11]; at 33.0 µM,81% (active)
same,growth inhibition,[11]; at 100.0 µM,97% (active)
same,growth inhibition,[12]; at 1.2 µM,29%
same,growth inhibition,[12]; at 3.7 µM,16%
same,growth inhibition,[12]; at 11.0 µM,41%
same,growth inhibition,[12]; at 33.0 µM,87% (active)
same,growth inhibition,[12]; at 100.0 µM,97% (active)
same,growth inhibition,[13]; at 1.2 µM,-11%
same,growth inhibition,[13]; at 3.7 µM,-1%
same,growth inhibition,[13]; at 11.0 µM,6%
same,growth inhibition,[13]; at 33.0 µM,86% (active)
same,growth inhibition,[13]; at 100.0 µM,98% (active)
same,growth inhibition,[14]; [16],100% (active)
same,growth inhibition,[14]; [17],100% (active)
same,growth inhibition,[14]; at 50.0 µM,86.5% (active)
same,growth inhibition,[15]; at 1.2 µM,-10%
same,growth inhibition,[15]; at 3.7 µM,8%
same,growth inhibition,[15]; at 11.0 µM,6%
same,growth inhibition,[15]; at 33.0 µM,67%
same,growth inhibition,[15]; at 100.0 µM,94% (active)
